# Data from the supplement of paper PMC6555819.
# System: RARg:RXRa (NR concentration 270 nM, RXRa partner concentration 90 nM)
# Assay: PBM binding z-score (relative to random genomic background probes); higher = stronger binding; sequences stand for … in GC…GCGATTGACAGCGTAGAATGAAGG
# Procedure, shortened: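 The probes on custom Agilent 4×180K protein-binding microarrays were double-stranded, with 34-nt variable regions bearing direct-repeat seeds, single-nucleotide variants, half-site ablations and random human genomic background sequences. Incubation lasted 1 h with ligand-free nuclear receptor dimers in PBS pH 7.4, 2% milk, 0.02% Triton X-100, 1 mM DTT, 0.2 mg/mL BSA and 0.4 mg/ml salmon testes DNA. Antibodies against each partner (one per run) detected bound dimers, and fluorescence scans were regression-normalized. Binding z-scores take the random background probes as reference.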
row,Sequence,PBM binding z-score
1,TCTATTAGTTGAAGGGCAAACGACGAGTCCGTTT,0.673
2,ATCGAAAGGTCGAAGGTAAGTATACCCACCCGAA,3.86
3,ACTGGCAGGCCAAGGGTCACTCAAGATTAGTCCG,4.14
4,CCGACTGGGGCAAGGTTACCATAACGCACAGCCA,1.31
5,ATCTCTAGGTAAAGATAGTACAGTGAATGCAAAT,0.268
6,ATCTGTAGGTAAAGATAGTTCAGTGAATGCAAAT,0.435
7,CCTAATTGGTCAGGAGGTCACACACCGGATATGA,4.97
8,CATGCTAGGTCAATGGTCAGCTAAAGCAGCTCGC,3.81
9,ATATGTAGGTTAGCTGGGGTCATACAGACTAGGC,4.36
10,ATCTCTAGGTAAAGTTAAGTGAAAGATCGATAGA,0.48
11,ACTATTAGTTGACTTCGGGCAACCGATACGACGC,0.37
12,CCTTACGGGTCACTGACAAGTTATAGCATTTGGA,4.86
13,ACTAGCAGGCCAAGTTTGGGTCACCCAAACAAAG,2.88
14,CCGACTGGGGCAAAGGTTACCAGACTCAGTACGA,3.65
15,GCTAGTTGGTCAGTAAAAGGTCACAAACCGGTCG,4.99
16,ATATGTAGGCTAGCTGGGGTCATTCAGACTAGGC,3.59
17,CATACAGGGTCAGCTAGGCCAGAGTCGGGACGGC,4.42
18,ATCTGTAGGTAACAAGTTCAGTGAAAGAGAGGAC,1.44
19,AGTCATAGTTCAGGACGAGGTAACGTAAAGCACG,2.66
20,TCATATAAGTAAATGCTAGGTGAAAGTCCGATCT,0.478
21,TCATAAAGGTAAAGGTGAAAGTCGAACGATATGA,2.14
22,TCTGCTAGGTCAACCATGGTCAGCTAATCTGCTA,4.4
